# Results reported in PubChem BioAssay (Tox21).
# Values joined by “and” are separate entries in the source; they are usually repeats but may differ in a detail not shown here. Identical values can stand only once. Results filed as inconclusive are left out. A call without a number means that no potency is given here. Unmarked numbers belong to inactive results. Active and inactive are the calls of the source. The call rests on the fitted dose curve; in most records, active means well fitted curve in the direction sought with a large enough effect in the repeat runs; inconclusive means weak or mixed curves; inactive means no such curve, though single readings can be large; an effect the other way counts as inactive or inconclusive.
# What was measured:
# [1] = biological target: Cytochrome P450 2C19 (Homo sapiens) (UniProt P33261); experiment: Cytochrome P450 Family 2 Subfamily C Member 19 (CYP2C19) small molecule antagonists: luciferase reporter qHTS assay (AID 1671197); further: nearly all actives have a fitted effect of over 65% in size; on activity change, negative = inhibition: series mostly up to about 120 µM
# Sequence of Cytochrome P450 2C19 (Homo sapiens) (P33261 whole entry, looked up): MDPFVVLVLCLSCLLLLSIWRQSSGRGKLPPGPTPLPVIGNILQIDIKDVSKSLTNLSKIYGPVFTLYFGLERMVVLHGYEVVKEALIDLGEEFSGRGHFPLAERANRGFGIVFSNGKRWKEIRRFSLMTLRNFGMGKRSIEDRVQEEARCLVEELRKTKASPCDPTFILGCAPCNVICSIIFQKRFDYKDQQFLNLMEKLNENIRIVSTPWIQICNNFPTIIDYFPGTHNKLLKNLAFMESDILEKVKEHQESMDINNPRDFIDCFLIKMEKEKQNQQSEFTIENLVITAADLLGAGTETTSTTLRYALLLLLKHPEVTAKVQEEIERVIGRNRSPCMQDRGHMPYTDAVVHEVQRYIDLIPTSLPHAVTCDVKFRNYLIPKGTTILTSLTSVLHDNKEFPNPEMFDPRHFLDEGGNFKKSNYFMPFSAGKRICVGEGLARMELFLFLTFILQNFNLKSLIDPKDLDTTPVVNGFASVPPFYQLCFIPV
# How it was run: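 P450-Glo CYP2C19 system: enzyme-substrate mix with compound 10 min at room temperature, then NADPH regeneration solution, 1 h at 37C. Proluciferin-to-luciferin conversion detected by luminescence after 20 min with detection reagent; ketoconazole as positive control.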
# [2] = biological target: Cytochrome P450 1A2 (Homo sapiens) (UniProt P05177); experiment: Cytochrome P450 Family 1 Subfamily A Member 2 (CYP1A2) small molecule antagonists: luciferase reporter qHTS assay (AID 1671199); further: nearly all actives have a fitted effect of over 50% in size; on activity change, negative = inhibition: series mostly up to about 120 µM
# Sequence of Cytochrome P450 1A2 (Homo sapiens) (P05177 whole entry, looked up): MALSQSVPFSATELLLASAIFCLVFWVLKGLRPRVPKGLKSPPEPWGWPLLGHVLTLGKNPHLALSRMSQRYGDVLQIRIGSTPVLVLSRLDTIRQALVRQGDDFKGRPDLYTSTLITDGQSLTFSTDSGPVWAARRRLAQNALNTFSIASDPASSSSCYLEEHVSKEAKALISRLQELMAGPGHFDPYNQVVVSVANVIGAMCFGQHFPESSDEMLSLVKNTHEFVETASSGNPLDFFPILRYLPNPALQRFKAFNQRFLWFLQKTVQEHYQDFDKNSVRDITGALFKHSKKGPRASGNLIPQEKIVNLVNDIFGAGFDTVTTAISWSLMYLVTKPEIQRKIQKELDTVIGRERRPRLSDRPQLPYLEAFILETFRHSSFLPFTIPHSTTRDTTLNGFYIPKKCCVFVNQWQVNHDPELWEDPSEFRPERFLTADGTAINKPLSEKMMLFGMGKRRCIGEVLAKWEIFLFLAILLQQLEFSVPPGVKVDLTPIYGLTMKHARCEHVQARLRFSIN
# How it was run: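 Room-temperature CYP1A2 reaction with proluciferin substrate: compounds added from DMSO, 10 min preincubation, NADPH regeneration for 1 h. Luciferin detection reagent then added; luminescence recorded as RLU.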
# [3] = biological target: Voltage-gated inwardly rectifying potassium channel KCNH2 (Homo sapiens) (UniProt Q12809); experiment: Human Ether-a-go-go-Related Gene (hERG) channel small molecule antagonists: fluorescence cell-based qHTS assay (AID 1671200); further: nearly all actives have a fitted effect of over 50% in size;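 on activity change, negative = inhibition: hERG-expressing U2OS cells given a thallium stimulus after FluxOR II dye loading; series mostly up to about 77 µM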
# Sequence of Voltage-gated inwardly rectifying potassium channel KCNH2 (Homo sapiens) (Q12809 whole entry, looked up): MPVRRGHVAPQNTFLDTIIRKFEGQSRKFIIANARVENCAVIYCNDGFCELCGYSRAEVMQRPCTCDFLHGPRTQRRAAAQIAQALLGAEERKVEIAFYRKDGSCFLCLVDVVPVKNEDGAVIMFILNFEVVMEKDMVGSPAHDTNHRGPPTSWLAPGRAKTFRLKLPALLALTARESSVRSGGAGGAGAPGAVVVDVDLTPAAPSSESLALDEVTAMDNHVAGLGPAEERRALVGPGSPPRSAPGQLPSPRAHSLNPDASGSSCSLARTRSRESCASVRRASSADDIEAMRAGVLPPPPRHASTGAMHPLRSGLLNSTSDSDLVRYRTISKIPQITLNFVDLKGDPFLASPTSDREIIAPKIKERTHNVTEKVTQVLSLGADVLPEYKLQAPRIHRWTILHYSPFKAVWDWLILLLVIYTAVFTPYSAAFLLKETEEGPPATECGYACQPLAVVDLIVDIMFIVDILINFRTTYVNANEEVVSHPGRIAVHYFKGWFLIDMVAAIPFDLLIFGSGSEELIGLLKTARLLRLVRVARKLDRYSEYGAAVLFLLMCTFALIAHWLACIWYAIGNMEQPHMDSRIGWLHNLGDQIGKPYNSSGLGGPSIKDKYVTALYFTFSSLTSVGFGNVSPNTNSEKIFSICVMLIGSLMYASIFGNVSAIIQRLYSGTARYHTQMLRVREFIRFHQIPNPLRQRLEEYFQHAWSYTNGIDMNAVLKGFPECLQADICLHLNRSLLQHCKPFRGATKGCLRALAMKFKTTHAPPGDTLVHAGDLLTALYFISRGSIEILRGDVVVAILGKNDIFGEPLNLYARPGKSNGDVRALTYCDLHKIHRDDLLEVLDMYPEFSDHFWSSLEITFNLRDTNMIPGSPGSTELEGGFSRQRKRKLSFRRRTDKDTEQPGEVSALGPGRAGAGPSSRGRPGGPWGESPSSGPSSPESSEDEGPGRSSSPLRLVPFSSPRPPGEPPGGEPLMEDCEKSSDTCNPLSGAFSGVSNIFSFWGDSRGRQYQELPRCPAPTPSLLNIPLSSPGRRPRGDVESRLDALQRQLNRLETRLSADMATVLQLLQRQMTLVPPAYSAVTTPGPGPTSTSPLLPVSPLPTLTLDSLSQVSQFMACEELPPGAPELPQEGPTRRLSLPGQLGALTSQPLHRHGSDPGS
# How it was run: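 Thallium served as the potassium surrogate; its influx into dye-loaded U2OS cells carrying the channel was measured by fluorescence over 2 min.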
# [4] = biological target: Cytochrome P450 2C9 (Homo sapiens) (UniProt P11712); experiment: Cytochrome P450 Family 2 Subfamily C Member 9 (CYP2C9) small molecule antagonists: luciferase reporter qHTS assay (AID 1671198); further: nearly all actives have a fitted effect of over 50% in size; on activity change, negative = inhibition: series mostly up to about 120 µM
# Sequence of Cytochrome P450 2C9 (Homo sapiens) (P11712 whole entry, looked up): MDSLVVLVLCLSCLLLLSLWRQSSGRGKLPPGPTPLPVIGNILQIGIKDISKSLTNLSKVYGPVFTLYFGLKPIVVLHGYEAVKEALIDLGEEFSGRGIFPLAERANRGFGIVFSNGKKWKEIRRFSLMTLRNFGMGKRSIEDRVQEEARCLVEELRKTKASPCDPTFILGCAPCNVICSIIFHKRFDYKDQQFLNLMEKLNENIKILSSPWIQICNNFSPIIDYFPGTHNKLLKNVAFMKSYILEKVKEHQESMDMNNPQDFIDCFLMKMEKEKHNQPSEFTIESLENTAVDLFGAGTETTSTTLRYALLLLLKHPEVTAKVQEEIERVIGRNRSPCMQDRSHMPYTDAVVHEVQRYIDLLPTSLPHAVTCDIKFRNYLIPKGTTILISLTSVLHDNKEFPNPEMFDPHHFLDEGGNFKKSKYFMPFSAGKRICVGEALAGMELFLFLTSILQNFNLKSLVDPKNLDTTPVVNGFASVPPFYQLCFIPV
# How it was run: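 CYP2C9 activity was measured with a P450-Glo proluciferin substrate. Enzyme–substrate mix was held with compound for 10 min at room temperature, then NADPH regeneration solution was added for 1 h at 37C. Luciferin product was read as luminescence.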
# [5] = biological target: Cytochrome P450 3A4 (Homo sapiens) (UniProt P08684); experiment: Cytochrome P450 Family 3 Subfamily A Member 4 (CYP3A4) small molecule antagonists: luciferase reporter qHTS assay (AID 1671201); further: nearly all actives have a fitted effect of over 50% in size; on activity change, negative = inhibition: series mostly up to about 120 µM
# Sequence of Cytochrome P450 3A4 (Homo sapiens) (P08684 whole entry, looked up): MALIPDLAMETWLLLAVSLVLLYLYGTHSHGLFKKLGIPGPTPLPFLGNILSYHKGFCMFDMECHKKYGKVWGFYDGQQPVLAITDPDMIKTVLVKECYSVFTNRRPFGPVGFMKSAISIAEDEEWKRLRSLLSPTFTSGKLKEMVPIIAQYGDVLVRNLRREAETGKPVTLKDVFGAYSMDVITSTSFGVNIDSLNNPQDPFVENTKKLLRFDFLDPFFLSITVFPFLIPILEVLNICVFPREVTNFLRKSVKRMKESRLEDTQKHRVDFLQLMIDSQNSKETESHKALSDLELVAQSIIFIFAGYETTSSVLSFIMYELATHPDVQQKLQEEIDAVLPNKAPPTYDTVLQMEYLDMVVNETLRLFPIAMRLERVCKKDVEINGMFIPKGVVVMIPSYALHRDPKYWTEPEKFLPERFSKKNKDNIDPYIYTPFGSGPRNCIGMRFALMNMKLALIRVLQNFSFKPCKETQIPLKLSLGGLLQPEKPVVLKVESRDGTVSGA
# How it was run: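 Relative luminescence units after 20 min with luciferin detection reagent served as read-out. Beforehand, CYP3A4 turned over a proluciferin substrate for 1 h at room temperature with NADPH regeneration, following 10 min compound preincubation.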
# Potency means the concentration at half of the fitted maximal effect.
smiles,measurement,setting,value
CN1CCN(C2=Nc3cc(Cl)ccc3Nc3ccccc32)CC1,Potency,[1],inactive
same,Potency,[2],inactive
CN1CCC[C@@H]1c1cccnc1,Potency,[1],inactive
same,Potency,[2],inactive
same,Potency,[3],inactive
Cc1cccc(OCCOc2cccc(C)c2)c1,Potency,[1],3.77 µM (active)
same,Potency,[2],8.45 µM (active)
same,Potency,[3],inactive
Cc1ccc(C(C)c2ccc(C)c(C)c2)cc1C,Potency,[1],7.1 µM (active)
same,Potency,[4],11.2 µM (active)
same,Potency,[3],inactive
same,Potency,[5],inactive
O=S(=O)(O)c1ccc(O)c2ncccc12,Potency,[1],inactive
same,Potency,[2],inactive
same,Potency,[3],inactive
same,Potency,[5],inactive
CCCCOCCOCCOCCOCCO,Potency,[1],inactive
same,Potency,[4],inactive
same,Potency,[3],inactive
same,Potency,[5],inactive
N#Cc1c(F)cccc1F,Potency,[1],inactive
same,Potency,[4],inactive
same,Potency,[3],inactive
same,Potency,[5],inactive
CCOC(=O)C1=NN(c2ccccc2)C(=O)C1,Potency,[1],inactive
same,Potency,[4],71 µM (active)
same,Potency,[3],inactive
same,Potency,[5],inactive
O=C(O)c1cccc(N(Cc2cccnc2)c2ccc(OC(F)F)c(OC(F)F)c2)c1,Potency,[1],35.6 µM (active)
same,Potency,[4],25.2 µM (active)
same,Potency,[3],inactive
same,Potency,[5],inactive
CC1(C)CCC(C)(C)c2cc(NC(=O)c3ccc(C(=O)O)cc3)ccc21,Potency,[1],inactive
same,Potency,[2],inactive
same,Potency,[3],inactive
Cc1cc(NC(=O)C(=O)O)cc(C)c1Oc1ccc(O)c2c1CCC2,Potency,[1],25.2 µM (active)
same,Potency,[4],35.6 µM (active)
same,Potency,[3],inactive
same,Potency,[5],inactive
CC(C)c1cccc(C(C)C)c1NC(=O)NS(=O)(=O)c1cc(C(C)(C)O)co1,Potency,[1],11.2 µM (active)
same,Potency,[4],35.6 µM (active)
same,Potency,[3],inactive
same,Potency,[5],inactive
CC1=CCC(C(C)C)C=C1 (centres undefined),Potency,[1],79.6 µM (active)
same,Potency,[4],50.2 µM (active)
same,Potency,[3],inactive
same,Potency,[5],25.2 µM (active)
O=[N+]([O-])c1cccc(Cl)c1Cl,Potency,[1],inactive
same,Potency,[4],inactive
same,Potency,[3],inactive
same,Potency,[5],inactive
NCCCN(CCO)CCO,Potency,[1],inactive
same,Potency,[4],inactive
same,Potency,[3],inactive
same,Potency,[5],inactive
COCCCCCCCCOCCC[Si](C)(O[Si](C)(C)C)O[Si](C)(C)C,Potency,[1],56.4 µM (active)
same,Potency,[4],35.6 µM (active)
same,Potency,[5],3.56 µM (active)
CCCCCCCCCCCCCCCBr,Potency,[1],inactive
same,Potency,[4],inactive
same,Potency,[3],inactive
same,Potency,[5],inactive
CC(C)(C)c1ccc(S)cc1,Potency,[1],50.2 µM (active)
same,Potency,[4],31.7 µM (active)
same,Potency,[3],inactive
same,Potency,[5],inactive
CC(C)(C)c1ccc(OCC2CO2)cc1 (centres undefined),Potency,[1],64.6 µM (active)
same,Potency,[4],72.4 µM (active)
same,Potency,[3],inactive
same,Potency,[5],inactive
CC[C@]12CCCN3CCc4c(n(c5ccccc45)C(=O)C1)[C@@H]32,Potency,[1],4.9 µM (active)
same,Potency,[2],inactive
same,Potency,[3],1.69 µM (active)
CC(C(=O)O)c1ccc(-c2ccccc2)c(F)c1 (centres undefined),Potency,[1],inactive
same,Potency,[4],25.2 µM (active)
same,Potency,[3],inactive
same,Potency,[5],inactive
C[Si](C)O[Si](C)(C)O[Si](C)(C)O[Si](C)C,Potency,[1],inactive
same,Potency,[2],inactive
same,Potency,[3],inactive
CCCCCCCCCC(=O)OCC,Potency,[1],56.4 µM (active)
same,Potency,[4],inactive
same,Potency,[3],inactive
same,Potency,[5],inactive
CCN(CC)CCc1nc(-c2ccccc2)no1,Potency,[1],inactive
same,Potency,[4],inactive
same,Potency,[3],inactive
same,Potency,[5],inactive
O=C(O)c1cn(C2CC2)c2cc(Cl)c(F)cc2c1=O,Potency,[1],inactive
same,Potency,[4],inactive
same,Potency,[3],inactive
same,Potency,[5],inactive
CC(C)CC=O,Potency,[1],35.6 µM (active)
same,Potency,[2],inactive
same,Potency,[3],inactive
CC(=O)NCCCS(=O)(=O)O,Potency,[1],inactive
same,Potency,[4],inactive
same,Potency,[3],inactive
same,Potency,[5],inactive
O=C(O)Cc1sc(-c2ccccc2)nc1-c1ccc(Cl)cc1,Potency,[1],inactive
same,Potency,[4],4.9 µM (active)
same,Potency,[3],inactive
same,Potency,[5],inactive
CCCCCCCCC(CO)CCCCCC (centres undefined),Potency,[1],31.7 µM (active)
same,Potency,[4],25.2 µM (active)
same,Potency,[3],inactive
same,Potency,[5],inactive
O=C(C(=O)c1ccc(Br)cc1)c1ccc(Br)cc1,Potency,[1],0.352 µM (active)
same,"activity change, negative = inhibition",[4],-0.879% [at 23.6 µM]
same,"activity change, negative = inhibition",[3],-1.71% [at 15.8 µM]
same,"activity change, negative = inhibition",[5],4.73% [at 23.6 µM]
Cc1ccc(O)c([C@H](CCN(C(C)C)C(C)C)c2ccccc2)c1,Potency,[1],24.5 µM (active)
same,Potency,[2],inactive
CCN(CC)CCOc1ccc2c(c1)C(=O)c1cc(OCCN(CC)CC)ccc1-2,Potency,[1],inactive
same,Potency,[4],inactive
same,Potency,[3],inactive
same,Potency,[5],inactive
CCC(=O)OC(C)(C)C1CC=C(C)CC1 (centres undefined),Potency,[3],inactive
CC(=O)/C=C/C1C(C)=CCCC1(C)C (centres undefined),Potency,[4],inactive
same,Potency,[2],inactive
same,Potency,[3],inactive
same,Potency,[5],inactive
CCCCOc1cc(C(=O)OCCN(CC)CC)ccc1N,Potency,[5],inactive
O=c1[nH]cnc2ccccc12,Potency,[4],inactive
same,Potency,[3],inactive
same,Potency,[5],inactive
CC(Cc1cccc(C(F)(F)F)c1)NCCOC(=O)c1ccccc1 (centres undefined),Potency,[4],27.5 µM (active)
same,Potency,[3],8.49 µM (active)
CCOc1nc2cccc(C(=O)O)c2n1Cc1ccc(-c2ccccc2-c2nn[nH]n2)cc1,Potency,[3],inactive
Cc1cccc(C(C)(C)C)c1O,Potency,[3],inactive
CC(=O)/C(C)=C/C1C(C)=CCCC1(C)C (centres undefined),Potency,[2],79.6 µM (active)
same,Potency,[3],inactive
same,Potency,[5],inactive
OCC1CC2CC1C1CCC(CO)C21 (centres undefined),Potency,[3],inactive
same,Potency,[5],inactive
O=S1(=O)N=C(O)c2ccccc21,Potency,[3],inactive
CCN(CCO)CCCC(C)Nc1ccnc2cc(Cl)ccc12 (centres undefined),"activity change, negative = inhibition",[3],9.57% [at 6.97 µM]
CCOC(=S)SSC(=S)OCC,Potency,[4],17.8 µM (active)
same,Potency,[3],inactive
same,Potency,[5],inactive
Oc1ccc(O)c2c(O)cccc12,Potency,[4],inactive
same,Potency,[2],39.6 µM (active)
same,Potency,[3],inactive
same,Potency,[5],inactive
NC[C@H]1O[C@H](O[C@H]2[C@H](O)[C@@H](O[C@H]3O[C@H](CO)[C@@H](O)[C@H](N)[C@H]3O)[C@H](N)C[C@@H]2N)[C@H](O)[C@@H](O)[C@@H]1O,"activity change, negative = inhibition",[3],0.203% [at 6.97 µM]
same,"activity change, negative = inhibition",[5],8.95% [at 10.5 µM]
CCN(CC)CCOC(=O)C1(c2ccccc2)CCCC1,Potency,[4],inactive
same,Potency,[3],inactive
CN(C)CCCOc1nn(Cc2ccccc2)c2ccccc12,Potency,[3],4.25 µM (active)
O=C(O)Cc1cc(I)c(Oc2ccc(O)c(I)c2)c(I)c1,Potency,[3],inactive
CCOC(=O)CC(=O)c1cc(F)c(Cl)nc1Cl,Potency,[3],inactive
same,Potency,[5],inactive
CCCCOc1ccc(CC(=O)NO)cc1,Potency,[2],15.5 µM (active)
same,Potency,[3],inactive
same,Potency,[5],inactive
c1ccc(-c2nc[nH]c2-c2ccccc2)cc1,Potency,[2],8.12 µM (active)
same,Potency,[3],inactive
N=C(N=C(N)N)N1CCOCC1,Potency,[4],inactive
same,Potency,[3],inactive
same,Potency,[5],inactive
CN(C)CCCNCCCN,Potency,[4],inactive
same,Potency,[2],35.4 µM (active)
same,Potency,[3],inactive
same,Potency,[5],inactive
CC(=O)Nc1ccc(/C=N/NC(N)=S)cc1,Potency,[4],inactive
same,Potency,[2],inactive
same,Potency,[3],inactive
same,Potency,[5],inactive
Cn1sccc1=O,Potency,[4],31.7 µM (active) and 35.6 µM (active)
same,Potency,[2],35.6 µM (active) and 31.7 µM (active)
same,Potency,[3],inactive
same,Potency,[5],inactive
CC(=O)OC/C=C/c1ccccc1,Potency,[2],31.7 µM (active)
same,Potency,[3],inactive
same,Potency,[5],inactive
CC(C)=CCCC(C)CC=O (centres undefined),Potency,[3],inactive
Cc1ccccn1,Potency,[3],inactive
O=C(NS(=O)(=O)/C=C/c1cccs1)c1ccc(F)cc1Br,Potency,[4],7.1 µM (active)
same,Potency,[2],inactive
same,Potency,[3],inactive
same,Potency,[5],inactive
NCCCOCCOCCOCCCN,Potency,[3],inactive
same,Potency,[5],inactive
CC(=O)SCc1ccco1,Potency,[2],inactive
same,Potency,[3],inactive
Cc1cc(C)c(S(=O)(=O)O)cc1N=Nc1cc(S(=O)(=O)O)c2ccccc2c1O,Potency,[4],63.3 µM (active)
same,Potency,[3],inactive
same,Potency,[5],inactive
CCc1nn(C2CCCCC2)c2cc(C3(C#N)CCC(C(=O)O)CC3)ccc12 (centres undefined),Potency,[4],20 µM (active)
same,Potency,[2],inactive
same,Potency,[3],inactive
same,Potency,[5],inactive
ClC(Cl)(Cl)c1ccc(C(Cl)(Cl)Cl)cc1,Potency,[4],39.5 µM (active)
same,Potency,[2],4.98 µM (active)
same,Potency,[3],6.85 µM (active)
same,Potency,[5],inactive
CC1=CC(=O)/C(=C(/C)O)C(=O)O1,Potency,[4],63.3 µM (active)
same,Potency,[3],inactive
same,Potency,[5],inactive
CN(C)C/C=C(/c1ccc(Br)cc1)c1cccnc1,Potency,[3],13.4 µM (active)
O=CNc1ccccc1,Potency,[4],inactive
same,Potency,[3],inactive
same,Potency,[5],inactive
CN(C(=O)CCCOc1ccc2[nH]c(=O)ccc2c1)C1CCCCC1,Potency,[2],inactive
same,Potency,[3],inactive
CNCC[C@@H](Oc1ccccc1C)c1ccccc1,Potency,[5],inactive
C[C@H](CCC(=O)O)[C@H]1CC[C@H]2[C@@H]3[C@H](O)C[C@@H]4C[C@H](O)CC[C@]4(C)[C@H]3CC[C@]12C,Potency,[2],31.8 µM (active)
same,Potency,[3],inactive
same,Potency,[5],inactive
